We go through 15 molecules from PubChem BioAssay (NCATS).

A short description of assay [1]: Quantitative High-Throughput drug screen in 47 multiple myeloma cell lines against the NCATS MIPE library collection: PE2_PLB cell viability assay (AID 1919869). Note: nearly all actives have a fitted effect of over 35% in size. A digest of the protocol: (§1)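 ATP-based luminescence (CellTiter-Glo, 5 min RT incubation) quantified surviving cells following two days' treatment with MIPE 4.0 agents at 37 °C, 5% CO2.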
Assay [2] is described as follows: Quantitative High-Throughput drug screen in 47 multiple myeloma cell lines against the NCATS MIPE library collection: PCM6_Riken cell viability assay (AID 1919870). Note: nearly all actives have a fitted effect of over 30% in size. In short, it runs like this: as §1
The nature of assay [3]: Quantitative High-Throughput drug screen in 47 multiple myeloma cell lines against the NCATS MIPE library collection: RPMI8226_ATCC cell viability assay (AID 1919871). Note: nearly all actives have a fitted effect of over 30% in size. A digest of the protocol: as §1
Assay [4] can be described thus: Quantitative High-Throughput drug screen in 47 multiple myeloma cell lines against the NCATS MIPE library collection: OPM2_DSMZ cell viability assay (AID 1919872). Note: nearly all actives have a fitted effect of over 30% in size. In short, it runs like this:
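Viability readout: CellTiter-Glo luminescence following 5 min room-temperature incubation with reagent. Prior exposure: 48 h, 37C, humidified 5% CO2, 500 cells per well.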

Assay [5] is described as follows: Quantitative High-Throughput drug screen in 47 multiple myeloma cell lines against the NCATS MIPE library collection: KMS11_JCRBsus cell viability assay (AID 1919873). Note: nearly all actives have a fitted effect of over 50% in size. In short, it runs like this:
as §1

Assay [6] in a line: Quantitative High-Throughput drug screen in 47 multiple myeloma cell lines against the NCATS MIPE library collection: KMS28BM_JCRB cell viability assay (AID 1919874). Note: nearly all actives have a fitted effect of over 35% in size. In short, it runs like this: as §1
A short description of assay [7]: qHTS drug screen for cell cycle checkpoint inhibitors in PARPi-resistant BRCA-mutant ovarian cancer cell lines. (AID 1963452; calls by dose curve). To be noted: PEO1/OlaR viability, CellTiter-Glo luminescence, 96 h; for Z-AUC: stronger effect = lower value. In short, it runs like this: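 PEO1, PEO4 and PEO1/OlaR ovarian cancer cells, 600 per well, exposed 96 h at 37C to a dilution series. Viability read by CellTiter-Glo luminescence, normalized to DMSO and empty wells; activity summarized as Z-AUC.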

A short description of assay [8]: qHTS for identification of novel therapeutic agents for treatment of microphthalmiaassociated transcription factor (MiT) renal cell carcinoma (RCC) (AID 1963991; calls by dose curve). To be noted: CellTiter-Glo, 48 h; for z-score: stronger effect = lower value. A digest of the protocol: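 Viability of three TFE3-fusion renal carcinoma lines measured by CellTiter-Glo after 48 h treatment with each of 1912 compounds at 11 concentrations. Responses scaled between DMSO (100%) and empty wells (0%) before curve fitting.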
A general note: In qHTS, concentration-response curves come from the screen itself.

Assay [9] is described as follows: Quantitative High-Throughput drug screen in 47 multiple myeloma cell lines against the NCATS MIPE library collection: UTMC2_PLB cell viability assay (AID 1919868). Note: nearly all actives have a fitted effect of over 55% in size. A digest of the protocol: as §1
Setting [10] is: measured here: PEO1 parental Z-AUC.
[11] abbreviates: TFE3-RCC UOK109 viability, measured here: UOK109 Z-AUC.
Setting [12] is: TFE3-RCC viability, measured here: UOK124 Z-AUC.
[13] abbreviates: TFE3-RCC viability, measured here: UOK145 Z-AUC.

Inconclusive results are not listed. The source made the active and inactive calls. Unless noted, calls come from the whole dose curve; as a rule, active = well fitted cell-killing curve with a large enough effect; inconclusive = small, poorly fitted or top-dose-only effect, or effect the other way; inactive = no such curve, though single readings can be large or run the other way.
Potency is the fitted concentration of half-maximal effect.

For `O=C1c2c(O)ccc(O)c2C(=O)c2c(NCCNCCO)ccc(NCCNCCO)c21`, the Potency is 0.166 µM (active) in assay [1]; 0.935 µM (active) in [2]; 4.69 µM (active) in assay [3]; 3.32 µM (active) in assay [4]; 1.48 µM (active) in assay [5]; 0.662 µM (active) in assay [6]. Also, the Potency in assay [7] was 0.195 µM (active); in assay [8] (TFE3-RCC UOK109 viability, active = Z-AUC below -0.8 in all three lines), 1.05 µM (active). Besides, the Z-AUC in assay [7] (setting [10]) is -2.48; in assay [7] (measured here: PEO4 Z-AUC), -2.26. Further, the z-score was -2.02 in assay [8] (setting [11]), -1.52 in assay [8] (setting [12]) and -2.08 in assay [8] (setting [13]).

For `CNCCCC12CCC(c3ccccc31)c1ccccc12`, the Potency in [1] is 23.5 µM (active); in [2] it was 23.5 µM (active); in assay [3] it was 20.9 µM (active); in [4] it was 23.5 µM (active); in [5] it was 9.35 µM (active); in assay [6], 16.6 µM (active). The figures for the Z-AUC in assay [7], in [7] (setting [10]) and in assay [7] (measured here: PEO4 Z-AUC) were -0.42 (inactive), 0.397 and 0.261, respectively.

Consider `CCOC(=O)Nc1ccc(NCc2ccc(F)cc2)nc1N`, for which the Potency entry in assay [9], in assay [3] and in [4] was “inactive” throughout. The results for the Z-AUC in assay [7], in assay [7] (setting [10]) and in assay [7] (measured here: PEO4 Z-AUC) were -0.444 (inactive), -0.223 and -0.051, respectively. Also, the z-score in assay [8] (setting [11]) is 0.955; in assay [8] (setting [12]), 0.938; in assay [8] (setting [13]) it was 0.317.

Consider `Cc1cc(C(C)(C)C)cc(C)c1CC1=NCCN1`, for which the Potency result in [9], in assay [3], in [4] and in assay [5] was “inactive” each time. The results for the Z-AUC in assay [7], in assay [7] (setting [10]) and in assay [7] (measured here: PEO4 Z-AUC) were 0.735 (inactive), 0.684 and 0.966, respectively.

On to `OCCN(CCO)c1nc(N2CCCCC2)c2nc(N(CCO)CCO)nc(N3CCCCC3)c2n1`, for which the Potency in assay [9] was 20.9 µM (active); in assay [5], 16.6 µM (active); in [6], 16.6 µM (active). Besides, the Z-AUC in assay [7] is 1 (inactive); in assay [7] (setting [10]) it was 0.552; in assay [7] (measured here: PEO4 Z-AUC) it was 0.489.

For `Cc1cnc(C(=O)NCCc2ccc(S(=O)(=O)NC(=O)NC3CCCCC3)cc2)cn1`, the Potency is 14.8 µM (active) in [1], 16.6 µM (active) in assay [2] and 16.6 µM (active) in assay [3]. The Potency entry in assay [4] was “inactive”. In addition, the results for the Z-AUC in assay [7], in assay [7] (setting [10]) and in assay [7] (measured here: PEO4 Z-AUC) were 0.935 (inactive), 0.686 and 0.444, respectively.

Regarding `CN(CCOc1ccc(NS(C)(=O)=O)cc1)CCc1ccc(NS(C)(=O)=O)cc1`, the Potency result in [1], in assay [2], in [3], in assay [4], in [5] and in assay [6] was “inactive” throughout. The values for the z-score in assay [8] (setting [11]), in assay [8] (setting [12]) and in assay [8] (setting [13]) were 0.684, 0.913 and 0.774, respectively.

`CC(C)NCC(O)c1ccc(O)c(O)c1` (configuration not stated): the Potency in assay [1] is 1.48 µM (active); in assay [2], 1.18 µM (active); in [5], 16.6 µM (active); in [6], 7.43 µM (active). For the same molecule, the Potency result in [4] is “inactive”. Further, the results for the Z-AUC in [7], in assay [7] (setting [10]) and in assay [7] (measured here: PEO4 Z-AUC) were 1.31 (inactive), 0.911 and 0.816, respectively.

`OCCN1CCN(CCCN2c3ccccc3Sc3ccc(C(F)(F)F)cc32)CC1`: the Potency was 20.9 µM (active) in [1]; 23.5 µM (active) in assay [2]; 16.6 µM (active) in [3]; 13.2 µM (active) in assay [5]; 23.5 µM (active) in assay [6]. The Potency result in assay [4] is “inactive”. Besides, the Z-AUC in assay [7] was 0.453 (inactive); in assay [7] (setting [10]) it was 0.459; in assay [7] (measured here: PEO4 Z-AUC) it was 0.195.

For `Cc1ccccc1N1C(=O)c2cc(S(N)(=O)=O)c(Cl)cc2NC1C` (configuration not stated), the Potency entry in assay [1], in assay [4], in [5] and in [6] was “inactive” throughout. Besides, the Potency was 5.9 µM (active) in assay [2] and 7.43 µM (active) in assay [3]. In addition, the Z-AUC in assay [7] is -0.939 (inactive); in assay [7] (setting [10]), -0.663; in [7] (measured here: PEO4 Z-AUC), -0.859. In addition, the figures for the z-score in assay [8] (setting [11]), in assay [8] (setting [12]) and in assay [8] (setting [13]) were 0.956, 0.478 and -0.147, respectively.

Turning to `Cc1cn([C@H]2C[C@H](N=[N+]=[N-])[C@@H](CO)O2)c(=O)[nH]c1=O`, the values for the Potency in [1] and in [2] were 20.9 µM (active) and 14.8 µM (active), respectively. In addition, the Potency entry in assay [3], in assay [4], in assay [5] and in assay [6] was “inactive” in each case.

With `Nc1c2c(nc3ccccc13)CCCC2`, the Potency result in assay [1], in assay [2] and in assay [5] was “inactive” in each case. Further, the Potency is 1.32 µM (active) in assay [3] and 16.6 µM (active) in assay [6]. Further, the Z-AUC is 1.3 (inactive) in [7], 1.74 in assay [7] (setting [10]) and 1.21 in assay [7] (measured here: PEO4 Z-AUC). Also, the z-score turned out to be 1.01 in assay [8] (setting [11]), 0.33 in [8] (setting [12]) and 1.46 in assay [8] (setting [13]).

With `CCC1(C)CC(=O)NC1=O` (configuration not stated), the Potency entry in assay [1], in [2], in assay [3], in assay [5] and in [6] was “inactive” in each case. Besides, the Z-AUC is 1.49 (inactive) in assay [7], 1.31 in assay [7] (setting [10]) and 1.61 in [7] (measured here: PEO4 Z-AUC). In addition, the z-score in assay [8] (setting [11]) worked out at 0.867; in assay [8] (setting [12]), 0.609; in assay [8] (setting [13]), 0.715.

Consider `CC(C(=O)O)c1cccc(C(=O)c2ccccc2)c1` (configuration not stated), for which the Potency in [1] is 23.5 µM (active); in assay [2], 16.6 µM (active). Further, the Potency entry in assay [3], in assay [4], in assay [5] and in assay [6] was “inactive” in each case. The Z-AUC in assay [7] was 0.0263 (inactive); in [7] (setting [10]), 0.275; in [7] (measured here: PEO4 Z-AUC), 0.507. The z-score worked out at 0.978 in assay [8] (setting [11]), 0.474 in [8] (setting [12]) and 0.0276 in assay [8] (setting [13]).

As to `CCOC(=O)c1ncn2c1CN(C)C(=O)c1cc(F)ccc1-2`, the Potency result in assay [1], in assay [2], in assay [4] and in assay [6] was “inactive” in each case. The Potency in assay [3] is 2.64 µM (active). The Z-AUC was 1.34 (inactive) in [7], 1.08 in [7] (setting [10]) and 1.29 in [7] (measured here: PEO4 Z-AUC).
